Measurements: the supplement of paper PMC10681739

Key:
ETS1 [1] = molecular target: T1, ETS1 (UniProt P14921); experiment: ETS1 binding intensity (PBM fluorescence), ETS1 alone (arbitrary fluorescence units); higher = stronger binding; conditions: ETS1 concentration 1 nM; RUNX1 concentration 0 nM
T1 sequence: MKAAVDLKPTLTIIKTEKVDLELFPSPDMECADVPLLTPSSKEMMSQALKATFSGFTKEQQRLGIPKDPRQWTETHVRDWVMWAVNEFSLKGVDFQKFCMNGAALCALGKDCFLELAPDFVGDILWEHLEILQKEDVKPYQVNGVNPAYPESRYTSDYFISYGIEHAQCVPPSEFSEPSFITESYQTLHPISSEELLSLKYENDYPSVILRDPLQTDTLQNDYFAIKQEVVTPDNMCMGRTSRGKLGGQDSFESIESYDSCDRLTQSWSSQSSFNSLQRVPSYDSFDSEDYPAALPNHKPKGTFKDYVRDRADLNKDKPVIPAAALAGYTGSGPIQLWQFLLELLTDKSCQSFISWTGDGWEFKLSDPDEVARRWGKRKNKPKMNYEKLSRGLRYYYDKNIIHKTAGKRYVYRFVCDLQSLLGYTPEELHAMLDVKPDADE

RUNX1 = RUNX1 (UniProt Q01196); experiment: RUNX1 binding intensity (PBM fluorescence), RUNX1 alone (arbitrary fluorescence units); higher = stronger binding; conditions: RUNX1 concentration 2 nM; ETS1 concentration 0 nM
Method: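 Cooperative gcPBM on 36-bp genomic probes with neighbouring ETS1 and RUNX1 sites. Recombinant human RUNX1 (2 nM) was incubated alone or with ETS1 (25 nM) and detected with anti-RUNX1 antibody plus Alexa488 secondary. Values are medians over 4 replicate spots; the RUNX1+ETS1 data were normalised to the RUNX1-only data. The probes sit in constant array flanks that are not printed.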

ETS1 [2] = molecular target: T1, ETS1; experiment: ETS1 binding intensity (PBM fluorescence) in presence of RUNX1, normalised to ETS1-only experiment (arbitrary fluorescence units); higher = stronger binding; conditions: ETS1 concentration 1 nM; RUNX1 concentration 25 nM
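Wherever RUNX1 binding intensity (PBM fluorescence), RUNX1 alone is given: Full-length recombinant human RUNX1 bound to double-stranded 36-bp genomic probes on a high-density microarray, scored as Alexa488 fluorescence per spot via anti-RUNX1 antibody, median of four replicate spots.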

Chain of RUNX1 (Q01196 whole entry): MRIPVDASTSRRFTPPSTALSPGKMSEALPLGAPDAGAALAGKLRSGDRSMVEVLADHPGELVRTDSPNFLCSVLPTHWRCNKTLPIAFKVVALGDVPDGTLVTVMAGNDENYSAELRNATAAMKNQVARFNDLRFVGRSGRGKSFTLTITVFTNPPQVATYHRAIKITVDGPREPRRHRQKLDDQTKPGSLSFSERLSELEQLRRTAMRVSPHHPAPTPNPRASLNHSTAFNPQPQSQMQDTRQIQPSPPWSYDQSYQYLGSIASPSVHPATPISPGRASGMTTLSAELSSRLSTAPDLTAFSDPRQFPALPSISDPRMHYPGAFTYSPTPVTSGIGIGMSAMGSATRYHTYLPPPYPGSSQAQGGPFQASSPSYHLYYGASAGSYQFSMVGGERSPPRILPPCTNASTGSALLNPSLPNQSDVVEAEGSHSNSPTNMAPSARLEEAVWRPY

Sequence | ETS1 binding intensity (ETS1 [1]) | RUNX1 binding intensity (RUNX1) | ETS1 binding intensity (ETS1 [2])
ATTAGAGGTAGAGGAAATACCACATGCAAAGGTTTG | 793 | 785 | 1090
CCCAAGCTACGGAAGTTAAACCTCAAACATGAAATC | 1110 | 1040 | 1420
CAGATCCGGCGTGGACGAAGCTCGGGAACCACAACA | 353 | 798 | 
GCACCCTTCCTGCTTCCCACAGTGTGGTATAAGAGG | 412 | 965 | 475
GCCCAGGGCGGCCGGAAGTTTGCGGGGCGGGGCGGA | 8880 | 754 | 
GCCAGGGCAGGAAGTTGCTAACCGCCCCAGAGCAGG | 2840 | 804 | 4850
GCTAGACAGGAAACAGTGAGCTTCTGTGGGCAGGAG | 2770 | 758 | 
ATTTCGCTGAAAACAGGAAACCACGAAGCCCAGATG | 3270 | 899 | 
CTACAAACGGCTTCCTCCTGCCTAACCACAACCTCA | 455 | 3280 | 1130
GGAGCAAGGATGACAGGATGTGGCTTAGGGGGAGGC | 5020 | 708 | 7820
TGCAAAAAAACAGGAAACACCCAGCCGCAAATTATA | 1740 | 863 | 
CCAACTTTTGAGGGATGTGGTTACGTTTTCTAGATC | 366 | 1410 | 1440
TACGTCACTTCCGGGCCGCCGTCCTGCGGGCAAGGG | 2570 | 799 | 3920
GCGCTTCCTGCCAGCTTGGAGGATAACCGCCTACCG | 505 | 754 | 513
TGGGGAGGCAGGAAACGGGCCTTGTGGTTGGGGGGT | 4210 | 770 | 
CGTCTAATTGCAGGAAGTGGTTTGAAATGTTAATCT | 4180 | 1980 | 
ATCAAACCCCAGGATATGTTGGTTTTGTAGGTTGTC | 562 | 874 | 524
GAGGGACAGGATGCCGCCAGGAACCACAAGAGCTTC | 996 | 844 | 
TCACCTCATCACAGGAAACCGCGAGCACCTCCTCCT | 2180 | 1610 | 5440
GCAGAAGAGGAAATGGTTTGCCTGTGCGGTGGGGGA | 1370 | 821 | 3280
CACTTCCGGGTCGTCAGCTCAGTTCTGCGGTTTCTG | 1030 | 4240 | 5740
CGGCTGTTTTCCAGGATGTTGTGGTCATGGCGGTGT | 1590 | 2920 | 6320
CCCTTCCGCGTGGGTTGCACCTGCTAACCACAGAGC | 329 | 1090 | 866
CTGCGAGCTCAGAACGGAAACCACAGCAACTACCGT | 2170 | 1070 | 4260
CACCTCAGCTTCCTGTGTAGCTGGGACCACAGGCAT | 687 | 827 | 888

Sequence | ETS1 binding intensity (ETS1 [1]) | RUNX1 binding intensity (RUNX1) | ETS1 binding intensity (ETS1 [2])
AATGCAGCATTTCCTCTCCAGTTCACCACAGGCCCC | 590 | 1490 | 634
TGTCTCTGCCGCCGGAAACCGCGCCGTAGATCATGC | 5360 | 945 | 7800
AACTTAGCTTCCGGGAAGAAGGCGAGCGGTGGGAGG | 780 | 735 | 724
GTGAGTCACTTCCTGACCATGTGGGTTTTTGGTACG | 568 | 823 | 
CCGATTTCCCCGGACGTGGTGAGACCGCGCTTCGTC | 591 | 835 | 855
AGCGTTTCCTGCCTGTCTGGGGCTGACAAACCACAA | 623 | 930 | 492
AGGCTGTGTGAAGGATGTGGTCAGGCGGAGGCCAGG | 604 | 921 | 
CCTGCCTGACCGGAAGTGCCCGCAACCCCACCGACC | 20600 | 1180 | 32600
GGCTGGGGCGGTATCCTGTGGTCTTACTCTGGTGAC | 445 | 1520 | 437
AGGACACAGACAGGAAACCCGCAGGCTTTGTTTTTT | 2580 | 859 | 5290
ACCTTGCCTAGAGGAAGTGGTTTTTCGAATCTGAGT | 2070 | 739 | 
CAGACCAGCCCAGGAAACAAGGAACCACAAAGCCAC | 656 | 842 | 2260
GTGCAGACAGGAAATAGCTGCTCTGCGGCAGCCCGA | 5830 | 752 | 6350
CCTTGCAGCAACGGATGTGGGTTTTTTTTTTTCTTT | 4030 | 1120 | 
AAGAGGAAATAAATACCAGAGTGAACCCACAAACCT | 441 | 892 | 943
TGCGCCGGAAGTGCATGAGCTGCCGATGTGGTGCTT | 4760 | 715 | 5410
AGCAGCTGCCAGAGGAAGTCTGCGGTCGGAACAGGC | 1260 | 1410 | 10800
ACTACAGGAGGAAACTACAGCCTAAACCACATGCAA | 510 | 975 | 1010
CTGGTTTCATTTCCGGGTGCGGCTTCTGTCATAAAG | 1900 | 924 | 2350
TACTTAGAGGAAATGTGGCCTGTGGTCTTGTCTCAC | 617 |  | 977
TTCTTCCCCCTTCCGGTCGCTGAGTGGTTGAGGCCG | 4140 | 898 | 3610
TGTCCACCTCTACGGAAGTGCGCCGCAGTCCGCCAG | 1620 | 792 | 2370
GAAGCGATATTTCCTCCTGGGGTTGACCGCCCCGTG | 492 | 761 | 478
CCCTCTCTTCTTCCTCCCCCACCACAAAAGTCACAG | 550 | 2440 | 641
GGAGGGGAGCAGGAAGCTGAGGTTTTGTGAGTCAGA | 1090 | 753 | 2490

Sequence | ETS1 binding intensity (ETS1 [1]) | RUNX1 binding intensity (RUNX1) | ETS1 binding intensity (ETS1 [2])
TGGGAAGGGTGAGGAGGAAGCGGTGGCCTTGCTCTG | 604 |  | 604
GTGTGCGTGAGAAGAGGAAGTGGTTAGGAAGACACA | 4030 | 801 | 12200
GGCGGTGACCGGAAGAGCTGAGTCACCGCAGGCGAC | 4020 | 813 | 11300
TCGGAGACGGCGAAAGGAAACCGCAAGGAGGCCACC | 642 | 4180 | 2820
GGTTTCGCTTCCGGGTTAGGCGGCCGCAGAAGCGTA | 947 | 790 | 1340
CATCAAGTATTTCCTCACGCAAGCAACCGCATCCAT | 392 | 1180 | 634
CGCCGTAGGAGGAAGCCGCGGCCGCAACGCTCCTGG | 454 |  | 816
CCCAGGGCAGGAAGGGCCAAACCGCTACTGCCACTG | 882 | 744 | 2080
TCTTTAAAACCCGGAAGTTCCTGTGGTTCATACGCT | 8500 | 978 | 16500
CAAATGAATAAAGGATGTGGTAAATTATTTTCTTCT | 935 | 814 | 5660
GACACCCCACACCGGAAACCTCAGACAGTCCTCAGC | 4120 | 1170 | 4680
TGCCACATCCTGCCCCTCCCCAGGTCTAACCACCAA | 696 | 1260 | 754
GCAGGCGGAGCTTGAGGAAACCGCAGATAAGTTTTT | 463 | 9080 | 2510
CCAGAGCACATCCTACACGCACCACAACCTGAAAAC | 453 | 1250 | 396
AACAGCACACAGGAAGTTACCGCTGAAGCAAAGGAG | 2750 | 813 | 4760
GTTCAGCGGACGGCTTCCTGCGGCTTGCTGGGGCCG | 361 | 724 | 462
ATCCCACTATAGGAAGCTTCTCTGTGGTTTTGAGCC | 369 | 1370 | 1640
AACTGTCTCTACCCAGGAAGTGGTTTTATTTAAAAG | 5160 | 1020 | 14900
ACCTGTAGGCGGAAGTCTGTGGCTTTATTTACACAG | 2340 | 792 | 5710
TCCTCCCACGGGAAGTGCCGTAGGACCGCAGCCCGA | 870 | 812 | 1170
GGTGACACGGCCGGCTTCCTGCCGCAGAGCTCCTGG | 719 | 768 | 639
AGAAGGCGCCGGAAGTGGTCCCGCAGAGGCGGGGTG | 8990 | 725 | 14100
CGGGGGCCAGGCTTCCTGTGGTGGGAGCGGCAGGCC | 443 | 830 | 477
AGGCCTCGCTTCCTCTCCTGACCACACCCTGCAGCT | 446 | 1160 | 590
TGAAGTTCAGGGGGAAGTGGTTAGAGTCCCTGCGAG | 494 |  | 674

Sequence | ETS1 binding intensity (ETS1 [1]) | RUNX1 binding intensity (RUNX1) | ETS1 binding intensity (ETS1 [2])
TGGCTTGTTTCCGGTTCCTCTGTGGCGCCGTTCTCG | 3480 | 938 | 2820
AGTACGATGGGAGGAAGTGGTTTGTAAGAGGAGGAC | 1740 | 640 | 3390
AGGAGAAGGAAGAGGATGTTGAGGTTGGGGGAAACC | 1610 | 726 | 2530
GCCCAGGGAAGCACTTCCTGCGGGGCGCGGTGCAGC | 1030 | 744 | 1270
AGTTGCTAAGGAAATGACTGCCCGCAGCGCCTGGCC | 423 |  | 929
GGCCGGGGACGGAAGGCGGGCCCGCAGCAGATCCTG | 475 |  | 362
TGCACTCCACTTCCCCTCGCCCGCAGTGAGCAGTCA | 426 |  | 450
GCAGAAGGAAGTGTGGCTTGGCGCGGTGGCTCACAC | 475 |  | 405
TGCCTCTTCCTGTGGCTGGGCTGTATCTGACCACAC | 503 |  | 462
AGCACCCCACATCCTGCACCCCACAACCCAGATCCC | 510 |  | 546
ACTTACTTCCCGACGTCACAGCCTCCGACACCACAG | 471 |  | 423
CCACTAGCAGGAAAACGGGCCGAGGGACCGCAAGCA | 395 |  | 688
GTCAGGAAACACATAGTTGTGTTTAACCTCAGGAAA | 466 |  | 399
GTGCGGAAGCGCGCCAAGGCACGTGACCGCTTCTGT | 381 |  | 475
GGCAGGAGCTTCCGGCTCAGCCCTGCGGCCTGTGCC | 498 |  | 768
TGCAGCCGCCGCGTCCGGTCCAGCCGCAGGGCCATG | 536 |  | 543
CATTCCCGAGAGACTTCCGCGCCGCAGTTTCCCTGC | 523 |  | 380
CAAGCCACTTCCTTTCTTGCTCCCACAACCTGTGTT | 579 |  | 471
GTTGGGGTGCGTGTAGGATGTGGTCTGGGATGATTA | 599 |  | 2610
GCCACCGTATTTCCGCGTTTTTCGCGGTAGGCGGGA | 465 |  | 576
GACGCATAAACAGGAAGGCCTGCGGGAGGGCCCGCC | 855 |  | 948
TTCTTGTTTCCTGTCAAGGGAGGCTCTGACCACCTC | 728 |  | 753
